Screening data (PubChem)
S1P4 antag: S1P4 receptor antagonists, primary screen, cell-based; inhibition, % at 4.98 µM; 220,000 tested, 0.26% active; S1P4-expressing cells, antagonist mode, reporter read-out; Sphingosine 1-phosphate receptor 4 (Homo sapiens), O95977; in the data active = inhibition above about 29%
Target sequence (O95977 whole entry, looked up): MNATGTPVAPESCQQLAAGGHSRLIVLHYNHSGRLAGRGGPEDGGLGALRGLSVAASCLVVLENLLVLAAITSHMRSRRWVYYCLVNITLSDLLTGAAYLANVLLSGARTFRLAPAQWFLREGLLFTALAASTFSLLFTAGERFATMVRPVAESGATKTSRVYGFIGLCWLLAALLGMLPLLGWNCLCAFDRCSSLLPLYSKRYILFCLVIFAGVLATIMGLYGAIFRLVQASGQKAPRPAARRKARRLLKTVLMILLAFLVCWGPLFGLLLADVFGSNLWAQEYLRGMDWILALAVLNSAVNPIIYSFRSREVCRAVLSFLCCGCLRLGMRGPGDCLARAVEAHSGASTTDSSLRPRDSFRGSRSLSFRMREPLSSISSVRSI
Insulin prom inh: inhibitors of insulin promoter-driven GFP, primary screen, imaging, TRM-6 cells (human fetal islet line), eGFP reporter, cell count | reporter expression induced with tamoxifen | inhibition, % at 2 µM | 130,000 tested, 0.9% active | AID 1273, 2008;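 active = inhibition above the mean plus 3 SD, with well images judged a real hit on visual review, cut at about 60% in these data, passing the limit was not always enough; inconclusive = inhibition over the cutoff but images rejected on review; inactive = inhibition not above the cutoff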
EP2 antag: human EP2 receptor antagonists, primary screen, TR-FRET cAMP, C6 glioma cells; Prostaglandin E2 receptor EP2 subtype (Homo sapiens), P43116; C6 glioma cells expressing human EP2; cells stimulated with saturating PGE2; inhibition, % at 25 µM; 260,000 tested, 0.52% active; AID 1422, 2008;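 active = percent inhibition above 40 after rounding to a whole number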;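 also: rat C6 glioma host cells with rolipram phosphodiesterase inhibitor present; the protocol text gives 20 µM as final concentration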
EP2 mod: EP2 receptor modulators, cAMP readout, primary screen, cell-based, HTRF cAMP, PGE2 stimulation; induction, % at 25 µM; Prostaglandin E2 receptor EP2 subtype (Homo sapiens), P43116; 260,000 tested, 0.83% active; EP2-expressing cells, cAMP HTRF FRET, PGE2 co-stimulation;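 active = compounds whose cAMP rise, as percent of the full-agonist control response, exceeds 60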;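 also: rat C6 glioma line stably carrying human EP2 under a CMV promoter; the protocol text gives 20 µM as final concentration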
S1P4 agonist: S1P4 receptor agonists, primary screen, cell-based; Sphingosine 1-phosphate receptor 4 (Homo sapiens), O95977; S1P4-expressing cell line, agonist reporter assay; activation, % at 4.98 µM; 220,000 tested, 0.35% active; in the data active = activation above about 11%
S1P3 antagonist: S1P3 receptor antagonists, primary screen, cell-based. inhibition, % at 4.98 µM. 170,000 tested, 0.27% active. CHO S1P3 NFAT-BLA reporter, FRET fluorescence, antagonist mode;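 active = inhibition above the plate cutoff, the mean inhibition of test wells on that plate plus 3 SD, cut at about 28% in these data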;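 also: cells challenged with S1P at its EC80 of 0.8 µM; blue over green emission ratio from cleaved BLA substrate after 4 h stimulation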
Of the large screens only hits and unclear results are named; the others gave an inactive call; ! = not confirmed by another sample. Most compounds without a hit are left out; they make up all but 2.4% or so of the library.

CN1CCN(S(=O)(=O)c2ccc(NC(=S)NC(=O)c3ccc(Cl)cc3)cc2)CC1	S1P4 agonist 13 (no result: Insulin prom inh, EP2 antag, S1P3 antagonist)
CCN(CC)CCN(Cc1cc2cc3c(cc2[nH]c1=O)OCCO3)C(=O)Nc1cccc(Cl)c1	none (no result: S1P4 antag, Insulin prom inh, S1P4 agonist, S1P3 antagonist)
COc1ccc(Br)c2oc(S)cc(=O)c12	Insulin prom inh 71
CCOC(=O)c1c(NC(=O)CSc2nnc(C)s2)sc2c1CCCCC2	none (no result: S1P3 antagonist)
CN(C)Cc1ccc(-c2cc3onc(-c4ccccc4)c3c(=O)n2C)cc1	EP2 antag 44 (no result: S1P4 antag, Insulin prom inh, S1P4 agonist, S1P3 antagonist)
Cc1ccccc1C1c2[nH]c3ccccc3c2CCN1CCCn1cccn1 (stereo unspecified)	EP2 mod 64 (no result: Insulin prom inh)
CCOc1no[n+]([O-])c1-c1ccccc1	none (no result: S1P4 antag, Insulin prom inh, S1P4 agonist, S1P3 antagonist)
N#Cc1ccccc1N=C1CCCN1Cc1ccccc1	none (no result: Insulin prom inh)
O=C(Nc1cccc(Cl)c1)Nc1cc(S(=O)(=O)N2CCCCC2)ccc1Cl	none (no result: Insulin prom inh)
CN1CCN(S(=O)(=O)c2ccc(NC(=O)Nc3cccc(Cl)c3)cc2)CC1	EP2 antag 43
CCn1cc(C=C2C(=O)c3ccccc3C2=O)c2ccccc21	EP2 antag 42
Cc1ccc(S(=O)(=O)NCC(=O)OCC(=O)Nc2cccc(S(=O)(=O)NC3=NCCCCC3)c2)cc1	Insulin prom inh 78
COC1CCCC(C(=O)N2CCC(O)(c3cccnc3)CC2)C1 (stereo unspecified)	none (no result: S1P4 antag, Insulin prom inh, S1P4 agonist, S1P3 antagonist)
CSc1nc(-c2ccc(Cl)cc2Cl)[nH]c(=O)c1C#N	Insulin prom inh 79
Cc1ccc(CNS(=O)(=O)NCc2cccs2)cc1	Insulin prom inh 77
COc1ccc(C(=O)/C=C2\Sc3ccccc3N2C)cc1	none (no result: Insulin prom inh)
CC(NC(=O)C1CCCC1)C1CC2CCC1C2 (stereo unspecified)	Insulin prom inh 71
CCN(CC)c1cc2nc(C)n(Cc3ccccc3)c(=O)c2cc1NC(=O)C1CC1	Insulin prom inh 85 (no result: S1P3 antagonist)
CC(C)[C@H]1CN(Cc2ccccc2F)CCN1C(=O)Cn1ncc2ccccc2c1=O	none (no result: S1P4 antag, Insulin prom inh, EP2 antag, S1P4 agonist, S1P3 antagonist)
CCOC(=O)c1nn(-c2ccc(F)cc2)c2nc(-c3ccccc3)c(C#N)c(=O)n12	EP2 mod 65
O=C(O)[C@H]1CCCC[C@H]1C(=O)NCCNC(=O)[C@@H]1CCCC[C@@H]1C(=O)O	Insulin prom inh 100 (no result: S1P3 antagonist)
COc1ccc(/C=N/NC(=O)CCc2n[nH]c(=O)[nH]c2=O)cc1OC	none (no result: Insulin prom inh)
CCOC(=O)C1CCN(S(=O)(=O)c2ccc(C)c(Cl)c2)CC1	none (no result: S1P4 antag, Insulin prom inh, S1P4 agonist, S1P3 antagonist)
COC(=O)N1N=C(C)CC1(O)C(F)(F)F (stereo unspecified)	none (no result: S1P4 antag, Insulin prom inh, S1P4 agonist, S1P3 antagonist)
COC(=O)c1cn(CC(=O)Nc2c(C)cccc2C)c2ccccc12	none (no result: S1P4 antag, Insulin prom inh, S1P4 agonist, S1P3 antagonist)
N#CCCN(C(=O)COC(=O)c1cccc(S(=O)(=O)Nc2ccc([N+](=O)[O-])cc2)c1)c1ccccc1	Insulin prom inh 69
N=C1[C@H](O)[C@]2(I)c3ccccc3N3C(=N)[C@H](O)[C@@H]4c5ccccc5N1[C@@H]4[C@@H]32	EP2 antag 68 (no result: S1P4 antag, Insulin prom inh, S1P4 agonist, S1P3 antagonist)
Cc1ccc(C)c(CN2C(=O)C3(OCCCO3)c3ccccc32)c1	EP2 mod 62 (no result: Insulin prom inh)
COc1cc(O)c(C(=O)/C=C/c2ccc(OC)c(O)c2)c(OC)c1	EP2 antag 57 (no result: S1P4 antag, Insulin prom inh, S1P4 agonist, S1P3 antagonist)
O=C(O)c1cc2n(n1)C(C(F)(F)F)CC(c1ccccc1)N2 (stereo unspecified)	none (no result: Insulin prom inh, S1P3 antagonist)
Cc1onc(-c2ccccc2)c1NC(=O)N(Cc1ccccc1)C(C)C	none (no result: Insulin prom inh)
Clc1ccc(CSc2ncnc3c2ncn3[C@@H]2CCCCO2)cc1	EP2 antag 45 (no result: S1P4 antag, Insulin prom inh, S1P4 agonist, S1P3 antagonist)
CCOCCn1c(SCCCc2ccccc2)nc2c1c(=O)[nH]c(=O)n2C	EP2 mod 62 (no result: S1P3 antagonist)
CC(C)CCSc1nc2c(c(=O)[nH]c(=O)n2C)n1CCCc1ccccc1	none (no result: Insulin prom inh)
CCC(=O)/C=C1/Sc2ccccc2N1CC	none (no result: S1P3 antagonist)
CN1CCN(S(=O)(=O)c2ccc(NC(=S)NC(=O)c3ccccc3)cc2)CC1	none (no result: S1P3 antagonist)
O=c1[nH]c2cccnc2n1Cc1ccccc1	Insulin prom inh 82 (no result: S1P3 antagonist)
Nc1ncnc2c1ncn2C1CCCO1 (stereo unspecified)	none (no result: S1P4 antag, Insulin prom inh, S1P4 agonist, S1P3 antagonist)
C=C(C)Cn1c(SCc2ccc(Cl)cc2)nc2c1c(=O)[nH]c(=O)n2C	EP2 mod 71 (no result: S1P4 antag, Insulin prom inh, S1P4 agonist, S1P3 antagonist)
